Test results taken from PubChem BioAssay (NCI).
This is part of a sample that, as a whole, favours compounds with a hit. Of some 79,000 tested, about 15% had one in any assay. Values without a mark were called inactive. The source made the active and inactive calls. No stated cut-off is given here; in the data, active means growth inhibition above about 70%; inactive means the rest.

Assays:
[1] = NCI Yeast Anticancer Drug Screen. Data for the rad50 strain (AID 155);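 further: 0% = growth of vehicle-only cultures of the same strain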; details: S. cerevisiae rad50 strain growth inhibition, stronger effect = higher value
Method in brief: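 DNA repair mutant yeast, compound exposure, growth read-out; inhibition is taken relative to vehicle.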

[2] = NCI Yeast Anticancer Drug Screen. Data for the mec2-1 strain (AID 157); details: S. cerevisiae mec2-1 strain, stronger effect = higher value
Method in brief: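 Growth inhibition is read against vehicle-treated controls after compound exposure of the mec2-1 yeast strain, which is defective in DNA damage repair or cell cycle control.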

[3] = NCI Yeast Anticancer Drug Screen. Data for the sgs1 mgt1 strain (AID 161);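 further: 0% = growth of cultures given vehicle only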; details: S. cerevisiae sgs1 mgt1 strain, stronger effect = higher value
Method in brief: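 This yeast growth screen uses a strain with defined DNA-repair lesions; compound-treated growth is compared with vehicle-treated growth.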

[4] = NCI Yeast Anticancer Drug Screen. Data for the cln2 rad14 strain (AID 165);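 further: 0% = growth equal to vehicle treated cultures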; details: S. cerevisiae cln2 rad14 strain, stronger effect = higher value
Method in brief: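 Growth inhibition, relative to vehicle-treated controls, is the read-out. The test organism is a yeast strain with defined genetic alterations, cln2 rad14.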

[5] = NCI Yeast Anticancer Drug Screen. Data for the bub3 strain (AID 167); details: S. cerevisiae bub3 mutant strain, stronger effect = higher value
Method in brief: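 In this screen, a yeast mutant lacking normal mitotic checkpoint function is challenged with compound. Relative growth versus vehicle gives the inhibition value.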

[6] = NCI Yeast Anticancer Drug Screen. Data for the mlh1 rad18 strain (AID 175); details: S. cerevisiae mlh1 rad18 strain growth inhibition, stronger effect = higher value
Method in brief: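 Cells of a genetically altered yeast strain, deficient in DNA damage repair, were treated with compound. Their growth was then compared with that of vehicle-treated cultures to give inhibition.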

[7] = at 5.0 µM (retest, dose inferred, filed as 0.5)
[8] = at 50.0 µM (retest, dose inferred, filed as 5.0)

| SMILES | growth inhibition [1, 7] | growth inhibition [1, 8] | growth inhibition ([1]; at 50.0 µM) | growth inhibition [2, 7] | growth inhibition [2, 8] | growth inhibition ([2]; at 50.0 µM) | growth inhibition [3, 7] | growth inhibition [3, 8] | growth inhibition ([3]; at 50.0 µM) | growth inhibition [4, 7] | growth inhibition [4, 8] | growth inhibition ([4]; at 50.0 µM) | growth inhibition [5, 7] | growth inhibition [5, 8] | growth inhibition ([5]; at 50.0 µM) | growth inhibition [6, 7] | growth inhibition [6, 8] | growth inhibition ([6]; at 50.0 µM) |
| --- | --- | --- | --- | --- | --- | --- | --- | --- | --- | --- | --- | --- | --- | --- | --- | --- | --- | --- |
| COC(=O)CC1(O)c2cc(OC)c3cccc(OC)c3c2CCC1(C)C(=O)OC (centres undefined) | 88% (active) | 97% (active) | 92.9% (active) | 91% (active) | 99% (active) | 88.8% (active) | 85% (active) | 99% (active) | 95.2% (active) | 80% (active) | 97% (active) | 96% (active) | 83% (active) | 98% (active) | 88.5% (active) | 92% (active) | 98% (active) | 94.8% (active) |
| Oc1ccc2c(c1)Cc1cc(Br)ccc1-2 | 3% | 99% (active) | 98.5% (active) | -6% | 99% (active) | 98.9% (active) | 7% | 80% (active) | 98.6% (active) | -5% | 99% (active) | 97.8% (active) | 24% | 99% (active) | 98.5% (active) | -11% | 99% (active) | 98.2% (active) |
| Cc1cc(C)c(O)c(Cc2cc(Cl)cc(Cc3cc(C)cc(C)c3O)c2O)c1 | 0% | 91% (active) | 94% (active) | 1% | 93% (active) | 92.5% (active) | 13% | 93% (active) | 95.3% (active) | 6% | 91% (active) | 95.2% (active) | -9% | 92% (active) | 93.5% (active) | 15% | 92% (active) | 91.4% (active) |
| O=[N+]([O-])/C=C\c1csc2ccccc12 | 94% (active) | 99% (active) | 99.2% (active) | 96% (active) | 98% (active) | 99.6% (active) | 97% (active) | 99% (active) | 99.5% (active) | 81% (active) | 99% (active) | 99.3% (active) | 92% (active) | 99% (active) | 99.3% (active) | 92% (active) | 99% (active) | 99.3% (active) |
| O=c1nc(NC(c2ccccc2)(c2ccccc2)c2ccccc2)ccn1CCNCCn1ccc(NC(c2ccccc2)(c2ccccc2)c2ccccc2)nc1=O | 82% (active) | 96% (active) | 87.6% (active) | 52% | 97% (active) | 89% (active) | 65% | 98% (active) | 91.5% (active) | 34% | 97% (active) | 89.2% (active) | 74% (active) | 98% (active) | 91% (active) | 90% (active) | 97% (active) | 90% (active) |
| CC(C)=CCC(OC(=O)CC(C)C)C1=CC(=O)c2c(O)ccc(O)c2C1=O (centres undefined) | -1% | 99% (active) | 87.3% (active) | 1% | 99% (active) | 89.2% (active) | 1% | 99% (active) | 89.7% (active) | -17% | 99% (active) | 82.2% (active) | 2% | 99% (active) | 86% (active) | 1% | 99% (active) | 87.4% (active) |
| COc1nc2nc(SC(CC(=O)O)C(=O)c3ccc(Cl)cc3)[nH]c2c2ccccc12 (centres undefined) | 1% | 7% | 10.1% | 0% | 1% | 7.45% | 2% | -18% | -3.85% | 2% | -15% | -12.1% | -2% | -1% | -5.45% | -1% |  | 32.9% |
| Cc1ccc(S(=O)(=O)N/N=C2/CCC3(O)CC2(C)CCC2[C@H]3CC2(C)C)cc1 (some centres undefined) | 17% | 72% (active) | 66.7% | -7% | 83% (active) | 57.2% | 1% | 54% | 70.2% (active) | 13% | 69% | 83.8% (active) | 2% | 86% (active) | 75% (active) | 5% | 88% (active) | 70.7% (active) |
| CC(C)CC(NC(=O)SCc1ccccc1)C(=O)O (centres undefined) | -2% | 35% | 3.35% | -12% | -5% | 1.6% | -1% | -1% | 3% | 5% | 8% | 15.4% | 2% | 1% | -5.95% | 3% | 24% | 14.8% |
| CCC/C=C1/OC(=O)C2=C[C@H]3CC[C@]21[C@]1(OC(=O)C2=C1CCC=C2)[C@H]3CCC | 0% | 96% (active) | 88.2% (active) | 14% | 97% (active) | 88.9% (active) | 17% | 96% (active) | 87.8% (active) | -6% | 96% (active) | 86.9% (active) | 2% | 93% (active) | 88.3% (active) | 14% | 95% (active) | 90.5% (active) |
| COc1cccc(/C=C2/Sc3scc(-c4ccccc4)[n+]3C2=O)c1O | 14% | 20% | 80.4% (active) | -9% | 21% | 55.6% | -5% | 23% | 82.3% (active) | -12% | 18% | 61.8% | -17% | 64% | 93.1% (active) | 12% | 66% | 94.1% (active) |
| CC1=CC(=O)CC(c2ccccc2)C1 (centres undefined) | 43% | 98% (active) | 97.6% (active) | 30% | 99% (active) | 98.3% (active) | 22% | 99% (active) | 98.7% (active) | 11% | 97% (active) | 92.5% (active) | 31% | 99% (active) | 98.7% (active) | 55% | 99% (active) | 98.3% (active) |
| N=C(N)SC1c2ccccc2-c2ccc(N)cc21 (centres undefined) | 17% | 95% (active) | 98% (active) | 4% | 75% (active) | 98.4% (active) | -1% | 77% (active) | 98.5% (active) | -4% | 81% (active) | 96.8% (active) | 0% | 86% (active) | 97% (active) | 12% | 95% (active) | 97.8% (active) |
| Cc1ccc(N=Nc2c(C)c(C#N)c(=S)n(C3OC(CO)C(O)C(O)C3O)c2-c2ccccc2)cc1 (centres undefined) | -8% | -2% | 35% | -5% | 2% | 50.5% | -1% | 12% | 65.2% | 12% | 15% | 46% | -4% | -10% | 42% | -17% | 21% | 68.8% |
| O=C(O)C1CCc2ccc3ccccc3c2C1c1cccc2ccccc12 (centres undefined) | 42% | 98% (active) | 98.1% (active) | 36% | 98% (active) | 98% (active) | 32% | 98% (active) | 97.7% (active) | 61% | 98% (active) | 97% (active) | 40% | 98% (active) | 97% (active) | 52% | 98% (active) | 98% (active) |
| O=C(CNc1cccc(Cl)c1)Nn1c(-c2ccccc2)nc2ccccc2c1=O | 7% | 88% (active) | 92% (active) | -1% | 69% | 87.7% (active) | 4% | 59% | 95.2% (active) | 16% | 74% (active) | 90.6% (active) | 22% | 87% (active) | 96% (active) | 4% | 86% (active) | 96.7% (active) |
| COc1ccc(/C=C2\NC(=O)NC2=O)cc1 | 0% | 7% | -1.65% | -4% | 5% | -6.8% | -1% | 3% | -0.65% | -4% | -3% | 24.1% | 27% | 22% | 6.25% | -1% | 5% | 18.6% |
| CC(=O)NCCN(C)C | 2% | -1% | 93.5% (active) | 2% | -4% | 97% (active) | 6% | -1% | 84.1% (active) | -2% | -3% | 85.7% (active) | -3% | 0% | 92.5% (active) | 4% | 4% | 88.8% (active) |
| CC(=O)N[C@H]1CCC2[C@@H]3CCC4=CC(=O)NCC[C@]4(C)C3CC[C@@]21C (some centres undefined) | 0% | 89% (active) | 56.5% | -2% | 92% (active) | 46.6% | -3% | 58% | 56.4% | -4% | 78% (active) | 69.5% | 6% | 88% (active) | 96.2% (active) | -2% | 85% (active) | 57.5% |
| NC(N)=Nc1ccc(N=C(N)N)cc1 | 3% | 2% | 92% (active) | 1% | -2% | 99.7% (active) | -1% | -3% | 17.1% | 1% | 1% | 60.8% | 3% | 3% | 99.2% (active) | 2% | 2% | 45.5% |
